# Screening data from PubChem BioAssay.
# This is one part of a sample in which hits are shown more often than they occur.
# ERK EGF block – EGF-driven ERK pathway inhibition; HEK293-V1b, EGF-stimulated phospho-ERK AlphaScreen; Potency, µM (series often up to 11.5 µM), for inactives: top-dose activity change, negative = inhibition, hits mostly inhibitors; 130,000 compounds, 0.41% hits;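 further: plate controls were stimulated vehicle wells for no effect and unstimulated vehicle basal for full effect; nearly all actives have a fitted effect of over 55% in size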
#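 After overnight plating in 1% FBS, HEK293-V1b cells received test compound for half an hour, then a 5 min pulse of EGF (25 nM); ERK phosphorylation in lysates was read by bead-based AlphaScreen.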
# NPSR antagonist – neuropeptide S receptor (human) antagonism, cAMP; Q6W5P4; CHO-NPSR cells, cAMP TR-FRET, antagonist mode; Potency, µM (series often up to 38.3 µM), without a hit: at the top dose activity change, negative = inhibition, hits mostly inhibitors; 220,000 compounds, 1% hits; AID 1461; further: nearly all actives have a fitted effect of over 50% in size
# Target sequence (Q6W5P4 whole entry, looked up): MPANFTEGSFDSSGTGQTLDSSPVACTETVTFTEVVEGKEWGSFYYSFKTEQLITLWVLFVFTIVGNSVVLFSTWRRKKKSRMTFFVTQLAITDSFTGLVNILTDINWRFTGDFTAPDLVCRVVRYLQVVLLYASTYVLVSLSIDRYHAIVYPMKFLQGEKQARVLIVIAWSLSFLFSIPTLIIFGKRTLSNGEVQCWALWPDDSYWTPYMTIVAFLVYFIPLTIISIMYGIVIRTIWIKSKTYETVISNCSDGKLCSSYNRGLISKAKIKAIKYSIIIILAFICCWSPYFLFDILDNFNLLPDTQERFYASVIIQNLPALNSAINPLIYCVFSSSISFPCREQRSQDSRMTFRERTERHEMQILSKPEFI
# The depositor's hits bear a star; ? = inconclusive; / = no result given; [ ] = remark or other dose. The call rests on the fitted dose curve; in most records, active means well fitted curve in the direction sought with a large enough effect; inconclusive means small, poorly fitted or top-dose-only effect, or another doubt; inactive means no such curve, though single readings can be large; an effect the other way counts as inactive or inconclusive. Unless noted, on the % scale 0 is the no-effect control and ±100 the full control effect; potency means the concentration at half of the fitted maximal effect.
SMILES,ERK EGF block,NPSR antagonist
COC(=O)[C@]1(C)CC[C@@]2(C)CC[C@@]3(C)C4=CC=C5C(=CC(=O)C(O)=C5C)[C@@]4(C)CC[C@@]3(C)C2C1 (stereo partly drawn),14µM*,/
Cc1nc2ccccc2c(=O)n1-c1ccccc1[N+](=O)[O-],-3%,10%
COc1cc2c(cc1OC)[C@@]13CCN4CC5=CCOC6CC(=O)N2C1[C@H]6[C@@H]5C[C@@H]43 (stereo partly drawn),23%,/
Cc1nn(C(C)(C)C)c(C)c1/C=N/OC(=O)Nc1ccc(Cl)c(Cl)c1,32µM*,23%
NS(=O)(=O)c1ccc(N=Cc2c(O)n(C3CCCCC3)c(=O)n(C3CCCCC3)c2=O)cc1,/,10µM*
C[C@@H]1O[C@@H](O[C@H]2CC[C@]3(C=O)C4CC[C@]5(C)[C@@H](C6=CC(=O)OC6)CC[C@]5(O)[C@@H]4CC[C@]3(O)C2)[C@H](O)[C@H](O)[C@H]1O (stereo partly drawn),10%,/
C=C(C)c1cc2cc(C(C)=O)c(O)cc2o1,-8%,/
CC(=O)N1CCN(c2ccc(OC[C@@H]3CO[C@@](Cn4ccnc4)(c4ccc(Cl)cc4Cl)O3)cc2)CC1,6%[25.7 µM],/
CCNC(=O)[C@@H]1O[C@@H](n2cnc3c(N)ncnc32)[C@H](O)[C@H]1O,-14%,/
NC(CO)Cc1ccccc1 (stereo not drawn),9%,/
C=C1C(=O)O[C@@H]2C[C@@H](C)[C@@H]3C=CC(=O)[C@@]3(C)[C@@H](OC(=O)CC(=O)O[C@H]3[C@@H]4C(=C)C(=O)O[C@@H]4C[C@@H](C)[C@@H]4C=CC(=O)[C@]43C)[C@H]12,4.5µM*,?
Nc1c(C(=O)NCC2CCCO2)c2nc3ccccc3nc2n1Cc1ccco1 (stereo not drawn),-8%[57.5 µM],-19%
COC(=O)C1CN(C#N)N(c2ccc(Cl)cc2)C12c1ccccc1-c1ccccc12 (stereo not drawn),-1%,7.9µM*
Cc1ccc(NC(=O)c2snnc2C)cc1Cl,-40%,26%
Cc1cc([N+](=O)[O-])c(Cl)cc1NC(=O)C(C)C,3%,1%
O=C(Nc1cccc(F)c1)N1CCCC2(CCN(C(=O)Oc3ccccc3)CC2)C1,9%,/
CC1(C)C[C@H]2C=C(C=O)[C@]3(C=O)C[C@]3(C)[C@H]2C1,10µM*,13µM*
CC[C@@H](CO)NC(=O)[C@H]1C=C2c3cccc4[nH]cc(c34)C[C@H]2N(C)C1,-13%,/
O=C1C=CC[C@@H]2[C@H]3CCCN4CCC[C@@H](CN12)[C@@H]34,-5%,/
COc1cc(/C=C2\C(=O)NC(=O)N(c3ccccc3)C2=O)c([N+](=O)[O-])cc1OC,1%[57.5 µM],1%
O=[N+]([O-])/C=C/c1c(OCc2ccccc2)ccc2ccccc12,/,6.3µM*
C[C@H]1O[C@@H](O[C@H]2[C@@H](O)C[C@H](O[C@H]3[C@@H](O)C[C@H](O[C@H]4CC[C@]5(C)C6CC[C@]7(C)[C@@H](C8=CC(=O)OC8)CC[C@]7(O)C6CC[C@@H]5C4)O[C@@H]3C)O[C@@H]2C)C[C@H](O)[C@@H]1O (stereo partly drawn),-5%,/
C=CCN1C(=O)NC(=O)/C(=C/C=C/c2ccccc2)C1=O,22µM*,-44%
Oc1ccc2[nH]cc(CCCCN3CC=C(c4ccccc4)CC3)c2c1,1%,/
N#Cc1ccc(CN2CCC3(CC2)CCN(C(=O)Oc2ccccc2)CC3)cc1,-3%,/
SMILES,ERK EGF block,NPSR antagonist
CCNC(=O)[C@H]1O[C@@H](n2cnc3c(N)ncnc32)[C@H](O)[C@@H]1O,8.9µM*,15%
CC1CCCN(CC(=O)N2CCCc3ccccc32)C1 (stereo not drawn),2%,2%
CCn1c(O)c(C=Nc2ccc(S(N)(=O)=O)cc2)c(=O)n(CC)c1=S,4%,-37%
Nc1c(C(=O)NC2CCCC2)c2nc3ccccc3nc2n1CC1CCCO1 (stereo not drawn),/,13µM*
CN(C(=O)Cc1ccc(Cl)c(Cl)c1)[C@H](CN1CCCC1)c1cccc(N=C=S)c1,4%,/
COc1ccccc1CN1CCCC2(CCN(C(=O)Oc3ccccc3)CC2)C1,12%,/
CNc1cc(Cl)c2nonc2c1[N+](=O)[O-],?,10µM*
C=C(C=O)C[C@@H]1C[C@H](O)C2OC3C[C@]4(C)OC5/C=C\CC6OC7C(CC=CCC6OC5CCCC4OC3CC2O1)OC1CC2OC3CC(=O)OC3C[C@@H](C)C[C@@]2(C)OC1C[C@@H]7C (stereo partly drawn),4µM*,0.79µM*
CNc1ccc(C(=O)CC(O)CCC(C)C2OC(=O)CC(O)CC(=O)CC(O)CC(O)CC(O)CC(O)CC3(O)CC(O)C(C(=O)OC)C(CC(O[C@@H]4OC(C)C(O)C(N)C4O)/C=C/C=C/C=C/C=C/C=C/C=C/C=C/C2C)O3)cc1 (stereo partly drawn),3%,/
C=C(C)[C@H]1Cc2c(ccc3c2O[C@@H]2COc4cc(OC)c(OC)cc4[C@@H]2C3=O)O1,-2%,?
Cc1cc([N+](=O)[O-])c2ccccc2[n+]1[O-],-11%[57.5 µM],10µM*
CN1C(=O)NC(=O)/C(=C\C=C\c2ccccc2[N+](=O)[O-])C1=O,?,10µM*
COCC(=O)N1CCC2(CCCN(Cc3ccncc3)C2)CC1,0%,/
O=C(CCCN1CCC2(CC1)C(=O)N(Cc1cccc(F)c1)CN2c1ccccc1)c1ccc(F)cc1,10%,/
Cn1cc[n+](C)c1P(=S)(c1ccccc1)c1ccccc1,-4%,5µM*
CC(=O)Oc1c2c(c(CC=C(C)C)c3c1C(=O)C1=CC4CC5C(C)(C)OC(C/C=C(\C)C(=O)O)(C4=O)[C@]15O3)OC(C)(CCC=C(C)C)C=C2 (stereo partly drawn),13µM*,/
COc1ccc(OC)c([C@H](O)[C@H](C)N)c1,3%[25.7 µM],/
O=C1NC(=O)N(CCc2ccc(F)cc2)C(=O)/C1=C\C=C\c1ccccc1,-9%,-59%
O=C(c1ccccc1)c1cn(CC(=O)N2CCCc3ccccc32)c2ccccc12,/,10µM*
Clc1ccc(C(c2ccc(Cl)cc2)n2cc[n+](CC(OCc3ccc(Cl)cc3Cl)c3ccc(Cl)cc3Cl)c2)cc1 (stereo not drawn),?,13µM*
C=C(CC1CC(O)[C@]2(C)OC3CC4OC5C[C@]6(C)O[C@]7(C)CCC8OC9C[C@]%10(C)OC%11C(C)=CC(=O)OC%11CC%10OC9C[C@@H](C)C8OC7CC6O[C@]5(C)C/C=C\C4OC3CC2O1)C(=O)O (stereo partly drawn),-12%[57.5 µM],53%
c1ccc(N2CC[C@@]3(CCCNC3)C2)cc1,8%,/
C=C1C(=O)O[C@H]2[C@H]1[C@H](OC(=O)CC(=O)O[C@@H]1C[C@@H](C)[C@@H]3C=CC(=O)[C@@]3(C)[C@H]3OC(=O)C(=C)[C@H]13)C[C@@H](C)[C@H]1C=CC(=O)[C@]12C,13%[57.5 µM],-18%
CN(C)C1C(=O)C(C(N)=O)=C(O)[C@@]2(O)C(=O)C3=C(O)c4c(O)ccc(Cl)c4[C@](C)(O)C3CC12 (stereo partly drawn),-4%,/
CC(C)C(O)(C(=O)OC[C@@H]1CC[N+]2([O-])CCCC12)C(C)O (stereo partly drawn),-17%,/
CC(=O)C1CCC2C3CCC4=CC(=O)CC[C@@]4(C)C3CC[C@]12C (stereo partly drawn),4%,/
